Experimental data reported in PubChem BioAssay (NCATS).
Records with an inconclusive call do not appear. Activity calls are given as the source filed them. Calls follow the shape of the dose curve; as a rule, active = well fitted inhibition curve with a large enough effect; inconclusive = small, poorly fitted or top-dose-only effect; inactive = flat fitted curve, though single readings scatter.

Assays:
Assay in all cases: Cytotoxic Profiling of Annotated Libraries Using Quantitative High-Throughput Screening (AID 1296008); also: nearly all actives have a fitted effect of over 60% in size
Details in all cases: Five cell lines viability, CellTiter-Glo ATP luminescence, 48-72 h; max response: active compounds read low
CRL-7250 = normal cell line; test system: CRL-7250
Procedure, shortened: (§1)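 Cells exposed to compounds for 48 or 72 hr at 37 degrees Celsius. Viability read as ATP-coupled luminescence with CellTiter-Glo after 10 min at room temperature.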

HEK293 = test system: HEK293
Procedure, shortened: as §1

HaCat = test system: HaCat
Procedure, shortened: as §1

KB-3-1 = test system: KB-3-1
Procedure, shortened: as §1

NIH3T3 = test system: NIH3T3
Procedure, shortened: as §1

Measured: max response
% is scaled to controls: 0 for no effect and ±100 for the full control effect.

C[C@@]1(O)[C@H](O)[C@@H](CO)O[C@H]1n1cnc2c(=O)[nH]c(N)nc21
inactive: CRL-7250 0.111% | HEK293 0.681% | HaCat -4.96% | KB-3-1 | NIH3T3

C[C@@H](NC(=O)c1cc(C(=O)N[C@@H](Cc2ccccc2)[C@H](O)CNC2CC2)cc(N(C)S(C)(=O)=O)c1)c1ccccc1
inactive: CRL-7250 2.97% | HEK293 -6.18% | HaCat | KB-3-1 -1.48% | NIH3T3

CC1(C)CC[C@]2(C(=O)O[C@@H]3O[C@H](CO)[C@@H](O)[C@H](O)[C@H]3O)CC[C@]3(C)C(=CCC4[C@@]5(C)CC[C@H](O[C@@H]6O[C@H](C(=O)O)[C@@H](O[C@@H]7O[C@H](CO)[C@@H](O)[C@H](O)[C@H]7O)[C@H](O)[C@H]6O[C@@H]6O[C@H](CO)[C@@H](O)[C@H](O)[C@H]6O)C(C)(C)C5CC[C@]43C)C2C1 (stereo not given in full)
inactive: CRL-7250 -7.32% | HEK293 -5.89% | HaCat | KB-3-1 9.55% | NIH3T3

CCC(=O)OCC(=O)[C@@]1(OC(=O)CC)[C@@H](C)C[C@H]2[C@@H]3CCC4=CC(=O)C=C[C@]4(C)[C@@]3(F)[C@@H](O)C[C@@]21C
inactive: CRL-7250 -9.64% | HEK293 -7.33% | HaCat -29.8% | KB-3-1 | NIH3T3

C=C(COC(=O)C(C)C)C1Oc2cc(C(C)=O)ccc2C1OC(=O)C(C)C (stereo not given)
inactive: CRL-7250 -10.7% | HEK293 1.24% | HaCat | KB-3-1 4.68% | NIH3T3 0.455%

C=C(C)C(O)COc1ccc(CC(=O)O)cc1 (stereo not given)
inactive: CRL-7250 -8.29% | HEK293 2.49% | HaCat -1.96% | KB-3-1 | NIH3T3

C[C@@H](c1ccccc1)N(C(N)=NC#N)c1cccc2ncccc12
inactive: CRL-7250 | HEK293 0.131% | HaCat | KB-3-1 | NIH3T3 3.53%

COC(=O)C1=CO[C@@H](O[C@@H]2O[C@H](CO)[C@@H](O)[C@H](O)[C@H]2O)[C@@H]2[C@@H](C)[C@@H](OC(=O)/C=C/c3ccccc3)[C@@H](O)[C@H]12
inactive: CRL-7250 -5.94% | HEK293 -9.01% | HaCat -9.9% | KB-3-1 | NIH3T3

C/C=C(\C)C(=O)O[C@H]1C=CC(=O)O[C@H]1/C=C/[C@H](O)[C@@H](C)O
inactive: CRL-7250 4.14% | HEK293 -103% | HaCat | KB-3-1 | NIH3T3 -1.43%

N[C@@H](CC(=O)Nc1ccc(Oc2cc(F)c(F)cc2Br)cc1)C(=O)O
inactive: CRL-7250 -23% | HEK293 -28.9% | HaCat | KB-3-1 -3.53% | NIH3T3 0.0129%

CC(=O)O[C@H]1C[C@@H](O)C(C)(C)C2C[C@@H](OC(C)=O)[C@]3(C)C(CC[C@@]4(C)[C@H](c5ccoc5)OC(=O)[C@H]5O[C@]543)[C@]21C (stereo not given in full)
inactive: CRL-7250 -9.34% | HEK293 -3.17% | HaCat | KB-3-1 | NIH3T3 1.84%

CCCCOc1nc(N)c2c(n1)N(Cc1cccc(CN3CCCC3)c1)CC(=O)N2
inactive: CRL-7250 | HEK293 -3.01% | HaCat | KB-3-1 -3.08% | NIH3T3

O=C(/C=C/c1ccc(O)c(O)c1)O[C@H]1[C@@H]2C=CO[C@@H](O[C@@H]3O[C@H](CO)[C@@H](O)[C@H](O)[C@H]3O)[C@@H]2[C@@]2(CO)O[C@@H]12
inactive: CRL-7250 -3.33% | HEK293 -6.64% | HaCat | KB-3-1 | NIH3T3 -4.11%

CC(C)c1ccc2c(c1)C(=O)CC1C(C)(C(=O)O)CCCC21C (stereo not given)
inactive: CRL-7250 -5.24% | HEK293 -1.52% | HaCat | KB-3-1 -0.919% | NIH3T3 -2.58%

O=C(Nc1cc(-c2ccccc2)nn1-c1ccccc1)c1ccc([N+](=O)[O-])cc1
inactive: CRL-7250 -6.57% | HEK293 -12.1% | HaCat 1.9% | KB-3-1 -7.82% | NIH3T3

CCOC(=O)C1=C(N)Oc2ccc(Cl)cc2C1C(C#N)C(=O)OCC (stereo not given)
inactive: CRL-7250 2.77% | HEK293 1.25% | HaCat | KB-3-1 | NIH3T3 -2.7%

C[C@]1(OC(=O)/C=C\c2ccc(O)cc2)C[C@@H](O)[C@]2(O)C=CO[C@@H](O[C@@H]3O[C@H](CO)[C@@H](O)[C@H](O)[C@H]3O)C12 (stereo not given in full)
inactive: CRL-7250 -13.5% | HEK293 -4.97% | HaCat -23.9% | KB-3-1 | NIH3T3
